Inconclusive results are not listed. Some structures have more than one record in an assay (separate samples or runs), and their calls can disagree. Calls of active or inactive are those of the source. Rule for the calls, unless noted: active = hit-call score of the fitted dose curve at least 0.9, where 1 is the maximum; inactive = score below 0.9.
Key:
[1] = BSK_3C_VCAM1: BioMAP Diversity Plus: 3C Assay for Vascular cell adhesion molecule 1 (VCAM1) Biomarker Activity (AID 2282999); details: BioMAP 3C HUVEC, VCAM1 ELISA, cytokine-stimulated; actives raise or lower the signal
Summary of the method: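 Human umbilical vein endothelial cells (3C system), biomarker read by ELISA 24 h after dosing; bidirectional fit against DMSO baseline. Cytotoxicity tracked by SRB total-protein staining in parallel cultures at biomarker time.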

[2] = BSK_4H_Eotaxin3: BioMAP Diversity Plus: 4H Assay for Eotaxin 3 Biomarker Activity (AID 2283000); details: primary human endothelial cells (HUVEC); actives raise or lower the signal
Summary of the method: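 HUVEC, 24 h post-dose, ELISA for Eotaxin-3/CCL26. Gain or loss of signal fitted bidirectionally vs DMSO baseline.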

[3] = target: human Peroxisome Proliferator-activated Receptor alpha (PPARa), PPARA (gene 5465) (UniProt Q07869); test: ATG_PPARa_TRANS: Attagene TRANS-FACTORIAL HepG2 Assay for human Peroxisome Proliferator-activated Receptor alpha (PPARa) (AID 2283001; active = hit-call score of the fitted dose curve at least 0.9, where 1 is the maximum)
Summary of the method: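 HepG2 cells transiently transfected with multiplexed GAL4-UAS reporters driven by exogenous chimeric NR-Gal4 proteins; reporter mRNA measured after 24 h dosing. Read-out by RT-PCR, 6-FAM labelling, HpaI digestion and capillary electrophoresis; gain of signal versus DMSO.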

[4] = target: human Peroxisome Proliferator-activated Receptor delta (PPARd), PPARD (gene 5467) (UniProt Q03181); test: ATG_PPARd_TRANS: Attagene TRANS-FACTORIAL HepG2 Assay for human Peroxisome Proliferator-activated Receptor delta (PPARd) (AID 2283002; active = hit-call score of the fitted dose curve at least 0.9, where 1 is the maximum)
Summary of the method: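 HepG2 cells transiently transfected with GAL4-UAS multiplexed reporter units driven by exogenous chimeric NR-GAL4 proteins; 24 h compound exposure. Reporter mRNA measured by RT-PCR, 6-FAM primer extension, HpaI digestion and capillary electrophoresis; gain of signal fitted relative to DMSO.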

[5] = read-out: Intercellular Adhesion Molecule 1 (ICAM1), ICAM1 (gene 3383); test: BSK_3C_ICAM1: BioMAP Diversity Plus: 3C Assay for Intercellular Adhesion Molecule 1 (ICAM1) Biomarker Activity (AID 2283003); details: primary human endothelial cells (HUVEC); actives raise or lower the signal
Summary of the method: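 HUVEC primary cells stimulated under 3C conditions; ICAM1 measured by ELISA 24 h after compound dosing. Curves fitted bidirectionally against the DMSO baseline. Overt cytotoxicity checked by SRB staining of parallel cultures.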

[6] = BSK_3C_Proliferation: Cell Proliferation Assessment in the BioMAP Diversity Plus: 3C Assay (AID 2283006); details: primary human endothelial cells (HUVEC);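 for AC50: potency may reflect either rise or fall in cell number versus DMSO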
Summary of the method: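 Subconfluent HUVEC (3C system) cultured with chemical; relative cell number read at 48 h by sulforhodamine B total-protein staining (0.1% SRB after 10% TCA fixation, 560 nm). Bidirectional fit relative to DMSO.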

[7] = target: Peroxisome proliferator-activated receptor gamma (Homo sapiens) (UniProt P37231); test: ATG_PPARg_TRANS: Attagene TRANS-FACTORIAL HepG2 Assay for human Peroxisome Proliferator-activated Receptor-gamma (PPARg) (AID 2283007; active = hit-call score of the fitted dose curve at least 0.9, where 1 is the maximum)
Summary of the method: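 After 24 h of chemical exposure, transfected HepG2 cells carrying PPARγ-Gal4 chimera reporter constructs are lysed for RNA. Reporter transcripts are measured by RT-PCR and capillary electrophoresis with fluorescent labelling, and gain of signal is fitted versus DMSO.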

[8] = target: human RAR-related Orphan Receptor beta (RORb), RORB (gene 6096) (UniProt Q92753); test: ATG_RORb_TRANS: Attagene TRANS-FACTORIAL HepG2 Assay for human RAR-related Orphan Receptor beta (RORb) (AID 2283010; active = hit-call score of the fitted dose curve at least 0.9, where 1 is the maximum)
Summary of the method: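 HepG2 cells transiently transfected with GAL4-UAS reporter units expressing chimeric NR-Gal4 protein; reporter mRNA measured 24 h after dosing by RT-PCR, 6-FAM labelling and capillary electrophoresis. Gain-of-signal fitted relative to DMSO baseline.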

[9] = target: human Retinoid X Receptor beta (RXRb), RXRB (gene 6257) (UniProt P28702); test: ATG_RXRb_TRANS: Attagene TRANS-FACTORIAL HepG2 Assay for human Retinoid X Receptor beta (RXRb) (AID 2283013; active = hit-call score of the fitted dose curve at least 0.9, where 1 is the maximum)
Summary of the method: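 HepG2 cells were transiently transfected with multiplexed GAL4-UAS reporters and a chimeric RXRb-Gal4 construct, then exposed for 24 h. Reporter mRNA was quantified by RT-PCR, FAM labeling, HpaI digestion and capillary electrophoresis; gain of signal was scored against DMSO.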

[10] = read-out: E-selectin (Homo sapiens) (UniProt P16581); test: BSK_3C_Eselectin: BioMAP Diversity Plus: 3C Assay for Eselectin Biomarker Activity (AID 2283015); details: primary human endothelial cells (HUVEC); actives raise or lower the signal
Summary of the method: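 Primary human umbilical vein endothelial cells (3C system) were dosed with chemical and cell-surface E-selectin measured by ELISA 24 h later. Bidirectional curve fitting used DMSO as negative control and baseline.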

[11] = read-out: Interleukin-1 alpha (IL1a), IL1A (gene 3552); test: BSK_BE3C_IL1a: BioMAP Diversity Plus: BE3C Assay for Interleukin-1 alpha (IL1a) Biomarker Activity (AID 2283016); details: primary human bronchial epithelial cells; actives raise or lower the signal
Summary of the method: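 Human primary bronchial epithelial cells, 24 h chemical exposure; IL-1a quantified by ELISA, fitted bidirectionally against DMSO. Cytotoxicity assessed in parallel by SRB total-protein staining at the time of measurement.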

[12] = read-out: Monocyte Chemoattractant Protein-1 (MCP1), CCL2 (gene 6347); test: BSK_3C_MCP1: BioMAP Diversity Plus: 3C Assay for Monocyte Chemoattractant Protein-1 (MCP1) Biomarker Activity (AID 2283017); details: primary human endothelial cells (HUVEC); actives raise or lower the signal
Summary of the method: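 Primary human umbilical vein endothelial cells (3C system) were exposed to test chemical for 24 h, after which MCP-1 was quantified by ELISA. Activity was fitted bidirectionally against DMSO as negative control and baseline.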

[13] = read-out: Monocyte Chemoattractant Protein-1 (MCP1), CCL2 (gene 6347); test: BSK_4H_MCP1: BioMAP Diversity Plus: 4H Assay for Monocyte Chemoattractant Protein-1 (MCP1) Biomarker Activity (AID 2283018); details: primary human endothelial cells (HUVEC); actives raise or lower the signal
Summary of the method: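 Human umbilical vein endothelial cells (4H system) exposed to chemicals for 24 h in 96-well format. MCP-1 measured by ELISA; bidirectional fitting against DMSO, with SRB total-protein staining in parallel cultures for cytotoxicity.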

[14] = target: Nuclear receptor subfamily 1 group I member 2 (Homo sapiens) (UniProt O75469); test: ATG_PXR_TRANS: Attagene TRANS-FACTORIAL HepG2 Assay for human Pregnane X Receptor (PXR) (AID 2283008; active = hit-call score of the fitted dose curve at least 0.9, where 1 is the maximum)
Summary of the method: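 Measures mRNA induction of a GAL4-UAS-driven reporter in human HepG2 cells transiently expressing PXR fused to Gal4, following 24 h treatment. DMSO served as negative control and baseline.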

[15] = target: Retinoic acid receptor RXR-alpha (Homo sapiens) (UniProt P19793); test: ATG_RXRa_TRANS: Attagene TRANS-FACTORIAL HepG2 Assay for human Retinoid X Receptor alpha (RXRa) (AID 2283012; active = hit-call score of the fitted dose curve at least 0.9, where 1 is the maximum)
Summary of the method: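 HepG2 cells transiently transfected with GAL4-UAS reporter units and chimeric RXRa-Gal4 protein, treated 24 h. Reporter mRNA measured by RT-PCR, fluorescent labelling, HpaI digestion and capillary electrophoresis. Induction fitted against DMSO.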

[16] = target: human Thyroid Receptor alpha (THRa1), THRA (gene 7067) (UniProt P10827); test: ATG_THRa1_TRANS: Attagene TRANS-FACTORIAL HepG2 Assay for human Thyroid Receptor alpha (THRa1) (AID 2283014; active = hit-call score of the fitted dose curve at least 0.9, where 1 is the maximum)
Summary of the method: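 HepG2 cells transiently transfected with multiplexed GAL4-UAS reporter units for exogenous chimeric THRa1-Gal4; reporter mRNA measured 24 h after dosing by RT-PCR, 6-FAM labelling, HpaI digestion and capillary electrophoresis. Gain-of-signal fitted versus DMSO baseline.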

[17] = target: human Retinoic Acid Receptor gamma (RARg), RARG (gene 5916) (UniProt P13631); test: ATG_RARg_TRANS: Attagene TRANS-FACTORIAL HepG2 Assay for human Retinoic Acid Receptor gamma (RARg) (AID 2283009; active = hit-call score of the fitted dose curve at least 0.9, where 1 is the maximum;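 for AC50: AC50 is for reporter induction above DMSO meaning RARg activation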)
Summary of the method: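 HepG2 transiently transfected with GAL4-UAS reporter units and chimeric NR-Gal4 constructs; 24 h compound exposure. Reporter mRNA quantified by RT-PCR, FAM labeling, HpaI digestion and capillary electrophoresis; gain-of-signal versus DMSO.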

[18] = target: human Retinoic Acid Receptor beta (RARb), RARB (gene 5915) (UniProt P10826); test: ATG_RARb_TRANS: Attagene TRANS-FACTORIAL HepG2 Assay for human Retinoic Acid Receptor beta (AID 2283004; active = hit-call score of the fitted dose curve at least 0.9, where 1 is the maximum)
Summary of the method: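 HepG2 cells transiently transfected with multiplexed GAL4-UAS reporter units expressing chimeric NR–Gal4 fusions; 24 h compound exposure. Reporter mRNA quantified by RT-PCR, 6-FAM labelling, HpaI digestion and capillary electrophoresis; gain-of-signal fitted against DMSO baseline.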

[19] = target: Retinoic acid receptor alpha (Homo sapiens) (UniProt P10276); test: ATG_RARa_TRANS: Attagene TRANS-FACTORIAL HepG2 Assay for human Retinoic Acid Receptor alpha (RARa) (AID 2283005; active = hit-call score of the fitted dose curve at least 0.9, where 1 is the maximum;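 for AC50: potency for increased reporter signal meaning RARa activation over DMSO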)
Summary of the method: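 HepG2 transiently transfected with multiplex GAL4-UAS reporter units including a human RARa–GAL4 chimera; 24 h compound exposure. Reporter mRNA quantified by RT-PCR, 6-FAM labeling and capillary electrophoresis; gain of signal versus DMSO.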

Measured: AC50

Chain of human RAR-related Orphan Receptor beta (RORb), RORB (gene 6096) (Q92753 whole entry, looked up, the tested form may be a part): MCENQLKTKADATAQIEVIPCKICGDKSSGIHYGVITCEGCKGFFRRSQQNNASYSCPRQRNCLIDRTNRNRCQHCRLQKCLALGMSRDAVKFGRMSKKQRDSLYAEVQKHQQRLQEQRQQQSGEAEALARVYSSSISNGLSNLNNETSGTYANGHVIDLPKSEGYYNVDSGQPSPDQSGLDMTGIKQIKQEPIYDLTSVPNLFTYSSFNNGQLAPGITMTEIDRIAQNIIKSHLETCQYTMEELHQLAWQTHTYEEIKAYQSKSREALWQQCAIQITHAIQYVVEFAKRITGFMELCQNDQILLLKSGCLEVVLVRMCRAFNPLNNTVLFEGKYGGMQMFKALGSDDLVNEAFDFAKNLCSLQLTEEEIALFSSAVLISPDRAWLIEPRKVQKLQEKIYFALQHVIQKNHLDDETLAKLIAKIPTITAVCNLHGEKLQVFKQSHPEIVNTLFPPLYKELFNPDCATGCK
Chain of Nuclear receptor subfamily 1 group I member 2 (Homo sapiens) (O75469 whole entry, looked up, the tested form may be a part): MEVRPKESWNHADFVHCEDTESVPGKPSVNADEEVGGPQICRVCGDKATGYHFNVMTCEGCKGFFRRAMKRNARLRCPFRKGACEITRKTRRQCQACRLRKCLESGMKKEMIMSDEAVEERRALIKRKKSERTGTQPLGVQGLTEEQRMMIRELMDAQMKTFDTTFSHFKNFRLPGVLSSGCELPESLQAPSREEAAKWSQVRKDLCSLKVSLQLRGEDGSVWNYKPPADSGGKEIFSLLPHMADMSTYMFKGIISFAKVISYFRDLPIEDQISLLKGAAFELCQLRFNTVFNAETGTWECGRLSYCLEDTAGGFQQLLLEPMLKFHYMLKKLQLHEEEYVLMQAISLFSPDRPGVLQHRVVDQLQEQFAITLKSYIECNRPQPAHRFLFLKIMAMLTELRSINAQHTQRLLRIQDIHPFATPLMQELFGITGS
Chain of human Retinoic Acid Receptor gamma (RARg), RARG (gene 5916) (P13631 whole entry, looked up, the tested form may be a part): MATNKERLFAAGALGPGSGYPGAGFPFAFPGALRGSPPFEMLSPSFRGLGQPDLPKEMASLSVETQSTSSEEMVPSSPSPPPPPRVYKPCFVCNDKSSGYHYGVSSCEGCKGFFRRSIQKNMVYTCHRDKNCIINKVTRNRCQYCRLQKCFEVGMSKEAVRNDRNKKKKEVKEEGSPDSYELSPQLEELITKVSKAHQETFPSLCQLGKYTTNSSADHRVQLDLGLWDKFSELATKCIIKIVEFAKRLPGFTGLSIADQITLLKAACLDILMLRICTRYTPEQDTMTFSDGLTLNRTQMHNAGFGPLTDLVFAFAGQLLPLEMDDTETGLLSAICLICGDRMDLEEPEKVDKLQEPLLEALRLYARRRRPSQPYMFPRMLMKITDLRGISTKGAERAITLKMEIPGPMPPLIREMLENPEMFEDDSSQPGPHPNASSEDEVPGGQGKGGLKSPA
Chain of E-selectin (Homo sapiens) (P16581 whole entry, looked up): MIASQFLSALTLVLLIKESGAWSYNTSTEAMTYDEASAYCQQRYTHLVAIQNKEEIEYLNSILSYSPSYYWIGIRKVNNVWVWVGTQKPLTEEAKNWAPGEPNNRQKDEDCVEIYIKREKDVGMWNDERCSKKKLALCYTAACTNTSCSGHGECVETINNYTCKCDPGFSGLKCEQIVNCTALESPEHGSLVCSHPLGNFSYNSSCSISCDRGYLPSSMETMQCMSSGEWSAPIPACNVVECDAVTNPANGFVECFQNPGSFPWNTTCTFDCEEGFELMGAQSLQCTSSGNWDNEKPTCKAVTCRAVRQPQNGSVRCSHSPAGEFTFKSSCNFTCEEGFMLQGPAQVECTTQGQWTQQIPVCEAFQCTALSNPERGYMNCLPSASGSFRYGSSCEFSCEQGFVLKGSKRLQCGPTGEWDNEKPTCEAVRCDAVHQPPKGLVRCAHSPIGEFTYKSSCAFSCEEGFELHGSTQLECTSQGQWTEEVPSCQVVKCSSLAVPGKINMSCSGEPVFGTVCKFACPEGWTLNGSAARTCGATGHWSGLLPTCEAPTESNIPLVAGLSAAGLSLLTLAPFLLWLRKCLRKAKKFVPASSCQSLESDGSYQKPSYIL
Chain of human Peroxisome Proliferator-activated Receptor delta (PPARd), PPARD (gene 5467) (Q03181 whole entry, looked up, the tested form may be a part): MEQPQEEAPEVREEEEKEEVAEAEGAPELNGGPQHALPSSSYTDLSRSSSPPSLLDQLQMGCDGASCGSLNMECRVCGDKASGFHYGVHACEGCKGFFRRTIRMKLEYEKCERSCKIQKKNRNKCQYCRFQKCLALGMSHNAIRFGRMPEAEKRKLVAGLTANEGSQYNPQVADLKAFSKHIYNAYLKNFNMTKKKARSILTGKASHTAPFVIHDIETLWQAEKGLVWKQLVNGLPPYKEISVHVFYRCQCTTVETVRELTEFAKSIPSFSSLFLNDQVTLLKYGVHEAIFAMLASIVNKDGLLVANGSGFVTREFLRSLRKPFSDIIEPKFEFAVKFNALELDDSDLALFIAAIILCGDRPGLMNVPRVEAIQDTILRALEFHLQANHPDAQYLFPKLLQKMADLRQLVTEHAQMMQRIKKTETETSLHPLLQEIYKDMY
Chain of Retinoic acid receptor RXR-alpha (Homo sapiens) (P19793 whole entry, looked up, the tested form may be a part): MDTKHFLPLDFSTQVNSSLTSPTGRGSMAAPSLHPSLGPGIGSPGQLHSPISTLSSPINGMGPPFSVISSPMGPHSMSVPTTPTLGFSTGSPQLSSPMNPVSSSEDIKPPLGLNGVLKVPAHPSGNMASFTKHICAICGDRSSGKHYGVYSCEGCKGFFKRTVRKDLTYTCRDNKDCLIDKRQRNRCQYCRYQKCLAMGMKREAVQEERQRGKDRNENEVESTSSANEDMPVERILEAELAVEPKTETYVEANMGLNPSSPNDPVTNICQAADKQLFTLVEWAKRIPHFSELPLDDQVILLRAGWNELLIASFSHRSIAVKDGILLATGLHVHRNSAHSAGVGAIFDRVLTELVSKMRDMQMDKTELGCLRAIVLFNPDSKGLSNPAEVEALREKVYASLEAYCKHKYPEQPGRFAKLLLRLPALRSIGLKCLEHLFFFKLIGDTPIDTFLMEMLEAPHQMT
Chain of human Peroxisome Proliferator-activated Receptor alpha (PPARa), PPARA (gene 5465) (Q07869 whole entry, looked up, the tested form may be a part): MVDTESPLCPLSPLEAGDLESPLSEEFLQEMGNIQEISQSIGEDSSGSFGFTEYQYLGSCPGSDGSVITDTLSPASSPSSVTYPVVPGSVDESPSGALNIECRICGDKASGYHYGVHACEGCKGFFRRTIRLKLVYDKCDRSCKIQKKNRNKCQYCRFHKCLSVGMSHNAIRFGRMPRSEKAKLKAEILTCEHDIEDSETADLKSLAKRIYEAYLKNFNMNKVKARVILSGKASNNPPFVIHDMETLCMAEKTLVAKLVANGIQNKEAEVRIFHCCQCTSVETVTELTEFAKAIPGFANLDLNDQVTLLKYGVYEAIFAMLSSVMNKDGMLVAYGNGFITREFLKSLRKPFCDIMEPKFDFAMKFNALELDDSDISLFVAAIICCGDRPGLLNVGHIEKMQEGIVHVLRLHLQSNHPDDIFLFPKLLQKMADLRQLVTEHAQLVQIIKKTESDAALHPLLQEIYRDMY
Chain of Peroxisome proliferator-activated receptor gamma (Homo sapiens) (P37231 whole entry, looked up, the tested form may be a part): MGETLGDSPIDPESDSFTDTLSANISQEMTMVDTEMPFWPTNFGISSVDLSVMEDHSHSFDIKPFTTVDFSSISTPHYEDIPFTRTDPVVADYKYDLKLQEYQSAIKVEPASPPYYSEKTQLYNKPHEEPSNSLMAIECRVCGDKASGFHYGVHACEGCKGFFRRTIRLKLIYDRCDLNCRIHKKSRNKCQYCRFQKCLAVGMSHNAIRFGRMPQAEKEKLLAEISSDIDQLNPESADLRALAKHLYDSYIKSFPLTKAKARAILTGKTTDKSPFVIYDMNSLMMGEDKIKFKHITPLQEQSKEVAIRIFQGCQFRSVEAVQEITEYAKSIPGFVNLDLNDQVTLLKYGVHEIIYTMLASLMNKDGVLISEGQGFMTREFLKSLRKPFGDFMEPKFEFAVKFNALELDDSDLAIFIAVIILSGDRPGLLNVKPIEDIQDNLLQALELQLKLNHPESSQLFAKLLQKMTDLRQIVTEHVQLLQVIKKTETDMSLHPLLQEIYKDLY
Chain of human Retinoid X Receptor beta (RXRb), RXRB (gene 6257) (P28702 whole entry, looked up, the tested form may be a part): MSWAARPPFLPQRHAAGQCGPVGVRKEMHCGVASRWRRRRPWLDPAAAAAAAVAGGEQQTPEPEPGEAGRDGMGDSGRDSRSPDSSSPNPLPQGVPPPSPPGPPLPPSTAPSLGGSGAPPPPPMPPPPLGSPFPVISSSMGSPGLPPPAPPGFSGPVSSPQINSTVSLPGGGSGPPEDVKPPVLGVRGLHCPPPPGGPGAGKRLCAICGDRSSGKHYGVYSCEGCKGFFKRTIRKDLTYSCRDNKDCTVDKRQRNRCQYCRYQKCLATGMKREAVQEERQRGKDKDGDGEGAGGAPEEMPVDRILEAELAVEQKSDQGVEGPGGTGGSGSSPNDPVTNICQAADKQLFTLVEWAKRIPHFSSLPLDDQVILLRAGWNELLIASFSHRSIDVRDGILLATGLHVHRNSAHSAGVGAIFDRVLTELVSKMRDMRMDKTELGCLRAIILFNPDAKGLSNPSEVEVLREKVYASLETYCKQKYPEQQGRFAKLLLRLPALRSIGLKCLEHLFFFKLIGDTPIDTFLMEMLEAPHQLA
Chain of human Thyroid Receptor alpha (THRa1), THRA (gene 7067) (P10827 whole entry, looked up, the tested form may be a part): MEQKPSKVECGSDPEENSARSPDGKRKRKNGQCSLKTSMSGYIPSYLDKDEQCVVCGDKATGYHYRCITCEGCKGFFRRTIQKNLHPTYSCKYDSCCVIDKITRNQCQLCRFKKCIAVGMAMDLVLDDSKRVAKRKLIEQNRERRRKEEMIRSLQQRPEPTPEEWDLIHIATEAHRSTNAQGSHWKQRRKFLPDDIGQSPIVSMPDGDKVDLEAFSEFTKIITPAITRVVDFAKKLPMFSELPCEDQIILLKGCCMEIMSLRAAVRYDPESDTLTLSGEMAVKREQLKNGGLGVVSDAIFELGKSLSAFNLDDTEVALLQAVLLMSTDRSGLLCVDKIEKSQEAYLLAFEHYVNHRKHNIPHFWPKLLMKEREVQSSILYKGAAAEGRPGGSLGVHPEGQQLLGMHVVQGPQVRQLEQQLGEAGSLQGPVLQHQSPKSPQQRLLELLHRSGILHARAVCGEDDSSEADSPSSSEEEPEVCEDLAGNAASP

CC(C)(OO)c1ccccc1
not listed: [14] | [15] | [16] | [17] | [18] | [19]
inactive: all other assays above

Nc1cccc2ccccc12
active: [6] 7.58 µM
not listed: [4] | [8] | [17] | [18] | [19]
inactive: all other assays above

C=C(C)C(=O)[O][Sn]([CH2]CCC)([CH2]CCC)[CH2]CCC
active: [1] 0.148 µM | [2] 0.254 µM | [5] 0.155 µM | [6] 0.148 µM | [7] 0.291 µM | [14] 0.286 µM | [15] 0.00348 µM | [9] 0.0323 µM | [10] 0.148 µM | [11] 0.148 µM | [12] 0.46 µM | [13] 0.663 µM
inactive: [3] | [4] | [16]

CC(=O)C(Cl)C(=O)N(C)C (stereo unspecified)
active: [1] 20 µM | [2] 21.6 µM | [6] 20 µM | [10] 20 µM | [11] 20 µM | [12] 20 µM | [13] 20 µM
not listed: [17] | [18] | [19]
inactive: all other assays above

CN(C)N=O
not listed: [4] | [7] | [8] | [18] | [19]
inactive: all other assays above

COc1cc(OC)nc(NC(=O)NS(=O)(=O)c2ncccc2C(=O)N(C)C)n1
active: [14] 100 µM
not listed: [16] | [17] | [18] | [19]
inactive: all other assays above

COc1cc(-c2ccc(N)c(OC)c2)ccc1N
inactive: [1] | [2] | [3] | [4] | [5] | [18] | [19] | [6] | [7] | [14] | [17] | [8] | [15] | [16] | [10] | [11] | [12] | [13]
active: [19] 27.4 µM | [6] 28.8 µM | [17] 27.2 µM | [9] 27.6 µM | [11] 5.28 µM | [12] 30 µM

Source: PubChem BioAssay (EPA / NIEHS)
